MCL1 BIM primary = inhibitors of MCL1 binding to BIM-BH3, primary screen, biochemical, fluorescence polarization. Induced myeloid leukemia cell differentiation protein Mcl-1 (Homo sapiens), Q07820. GST-MCL1 / FITC-Bim-BH3 fluorescence polarization. inhibition, % at 10.9 µM. actives 0.68% (n = 320,000);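 active means inhibition above the mean inhibition of all tested compounds plus 3 SD, set per campaign, cut at about 40% in these data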;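 further: 0% = DMSO wells and 100% = unlabeled Bim-BH3 peptide control; higher means more loss of mP so more displacement of Bim peptide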
Target sequence (Q07820 whole entry, looked up): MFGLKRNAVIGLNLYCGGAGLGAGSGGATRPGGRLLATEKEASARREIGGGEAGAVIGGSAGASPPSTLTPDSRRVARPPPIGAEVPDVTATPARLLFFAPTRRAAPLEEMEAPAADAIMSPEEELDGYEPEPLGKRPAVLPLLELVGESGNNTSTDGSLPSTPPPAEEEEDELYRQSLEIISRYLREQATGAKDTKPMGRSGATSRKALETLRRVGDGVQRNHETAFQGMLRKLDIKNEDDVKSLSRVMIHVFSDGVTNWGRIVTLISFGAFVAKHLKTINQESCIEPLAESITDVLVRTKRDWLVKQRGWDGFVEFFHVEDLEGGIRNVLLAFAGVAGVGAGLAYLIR
eLon inh = inhibitors of E. coli Lon protease, primary screen, biochemical, fluorescence polarization; AID 602123, 2011; purified E. coli Lon protease; inhibition, % at 7.94 µM; P0A9M0; actives 0.42% (n = 360,000); in the data active means inhibition above about 13%, passing the limit was not always enough;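 further: 0% = enzyme with probe and DMSO and 100% = no enzyme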
EBV gp42 inh = Epstein-Barr virus gp42 inhibitors, primary screen, biochemical, uHTS, fluorescence polarization. Glycoprotein 42 (Epstein-Barr virus (strain AG876)), Q1HVG2. Fluorescence polarization binding assay, mP read-out. inhibition, % (tested at 21.74 µM). actives 0.42% (n = 220,000); in the data active means inhibition above about 50%
Target sequence (Q1HVG2 whole entry, looked up): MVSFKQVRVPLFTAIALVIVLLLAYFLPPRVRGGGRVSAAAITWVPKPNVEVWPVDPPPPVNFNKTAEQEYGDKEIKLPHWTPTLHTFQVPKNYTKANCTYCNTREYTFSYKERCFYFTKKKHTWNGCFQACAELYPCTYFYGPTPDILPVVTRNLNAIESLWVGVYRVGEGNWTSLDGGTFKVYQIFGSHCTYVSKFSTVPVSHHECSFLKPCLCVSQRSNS
GLD-1 RNA inh = GLD-1/TGE RNA complex disruptors, primary screen, biochemical, fluorescence polarization; purified GLD-1 + fluorescein TGE RNA; Female germline-specific tumor suppressor gld-1 (Caenorhabditis elegans), Q17339; actives 0.44% (n = 320,000); inhibition, % at 5.96 µM;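 active means percent inhibition above a per-plate cutoff, the plate mean of test compounds plus 3 SD, cut at about 30% in these data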;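 further: 0% = DMSO wells with GLD-1 and probe and 100% = wells lacking GLD-1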
Bcl-xL primary = inhibitors of human Bcl-xL, primary screen, biochemical, fluorescence polarization, HTS; GST-Bcl-xL / FITC-Bim BH3 peptide fluorescence polarization; inhibition, % at 10.9 µM; actives 0.7% (n = 320,000);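 active means inhibition above the mean of all tested compounds plus 3 SD, cutoff set per campaign, cut at about 30% in these data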;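 further: 0% = DMSO wells and 100% = unlabeled Bim-BH3 peptide competitor; inhibitors lower millipolarization by displacing the labeled peptide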
MEX-5 binding = MEX-5 zinc finger RNA-binding disruptors – biochemical, C. elegans, fluorescence polarization, MLPCN library, primary screen; MEX-5/FITC-TCR2 RNA binding; hits give low values; Zinc finger protein mex-5 (Caenorhabditis elegans), Q9XUB2; AID 1832, 2009; activity score (negative = inhibition of binding), % at 10 µM; actives 0.38% (n = 300,000);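 active means inhibition past about -25% in most replicates, and total fluorescence under double the plate's negative control median, limit read from the data; inconclusive means replicates evenly split on the limit, or fluorescence at least double controls; inactive means too little inhibition in most replicates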;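 further: 0% = DMSO and -100% = 5 µM competing unlabeled TCR2 RNA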
An asterisk follows results filed as active; ? = inconclusive; nt = no result given. Most compounds without a hit are left out; they make up all but 1.5% or so of the library.

SMILES	MCL1 BIM primary	eLon inh	EBV gp42 inh	GLD-1 RNA inh	Bcl-xL primary	MEX-5 binding
COc1ccc(OC)c(N=Cc2c(O)n(Cc3ccccc3)c(=S)[nH]c2=O)c1	-10.6	-22.5	18.6	-4.7	-5.2	-47.0*
CCN(CC)c1ccc(N=Cc2c(O)n(CCc3ccc(OC)c(OC)c3)c(=O)[nH]c2=O)cc1	19.2	-10.4	82.8*	3.0	2.7	-3.9
COCCNC(=O)c1c(N)n(Cc2ccco2)c2nc3ccccc3nc12	16.8	-18.0	-3.8	8.1	13.3	-1.5
Cc1c2ccncc2c(C)c2c1[nH]c1ccccc12	88.2*	-1.1	112.6*	-0.2	66.2*	-1.5
CCN(CC)C(=O)Cn1cc(C=C2C(=O)N(C)C(=O)N(C)C2=O)c2ccccc21	-4.6	-3.9	nt	-1.5	1.9	?
Cc1ccc(-n2c(=S)[nH]c3ccccc3c2=O)cc1C	nt	-6.0	nt	nt	nt	nt
CC(C)(C)OC(=O)c1c(N)n(Cc2ccco2)c2nc3ccccc3nc12	40.8*	-14.0	-10.2	48.1*	53.5*	-7.6
Cc1cc(C)cc(-n2c(O)c(C=Nc3ccc(N4CCOCC4)cc3)c(=O)[nH]c2=S)c1	-26.8	-26.7	58.5*	-5.6	-17.3	-51.6*
CN1CCCN(C(=O)COc2cccc(C(F)(F)F)c2)CC1	4.0	-1.1	nt	5.1	0.1	1.7
N#Cc1ccc(NC(=O)CN2CCCCCC2)cc1Cl	3.1	9.1	nt	-3.0	7.3	3.2
CN1C(=O)C(=Cc2cn(CC(=O)N3CCCCC3)c3ccccc23)C(=O)N(C)C1=O	-5.0	-12.1	nt	-3.3	-0.3	-35.8*
O=C(N/N=C/c1c(O)n(C2CC2)c(=S)[nH]c1=O)c1ccccc1O	16.4	2.0	0.0	0.4	5.5	-59.5*
O=c1[nH]c(=S)n(C2CC2)c(O)c1C=Nc1ccc2c(c1)OCO2	12.4	-8.4	-9.3	4.4	13.6	-1.2
O=[N+]([O-])c1cc(-c2ccc([As](=O)(O)O)cc2)ccc1[As](=O)(O)O	nt	nt	0.7	nt	nt	-46.3*
COc1cc2c(cc1O)C[C@H]1c3c(cc(O)c(OC)c3-2)CCN1C	9.9	-6.3	nt	8.3	13.0	nt
Cc1nc2ccccc2c(=O)n1-c1c(Cl)cccc1Cl	nt	1.6	nt	nt	nt	nt
COc1cc(O)c(C(=O)O)c(-c2cc(O)c(O)cc2C)c1	27.9	-5.1	-9.6	3.4	17.4	-62.1*
CN1/C(=C\C=C2C(=O)NC(=O)NC2=O)C(C)(C)c2ccccc21	-228.7	-436.6	-314.5	-230.1	-144.2	-85.5*
O=C1Nc2ccccc2Oc2ccccc21	nt	-7.7	nt	nt	nt	nt
CN1C(=O)C(Cc2c[nH]c3ccccc23)C(=O)N(C)C1=O	nt	nt	104.5*	nt	nt	nt
CC12Nc3ccccc3C(=O)N1Cc1cnnn1-c1ccccc12 (stereo not given)	nt	1.9	nt	nt	nt	nt
Cc1ccc(N2C(=O)NC(=O)/C(=C\c3cc(C)n(-c4cc(C(=O)O)cc(C(=O)O)c4)c3C)C2=O)cc1	8.3	-24.1	nt	4.8	3.1	-1.3
CN(C)c1ccc(N=Cc2c(O)n(CCC3=CCCCC3)c(=O)[nH]c2=O)cc1	6.7	-12.0	-85.1	-1.6	7.0	-63.0*
CN1C(=O)NC(=O)/C(=C/c2ccc([N+](=O)[O-])s2)C1=O	18.4	-26.1	-4.5	10.7	14.5	-10.5
Cc1ccccc1-n1c(O)c(/C=N/NC(=O)c2ccccc2O)c(=O)[nH]c1=S	10.5	-11.0	-14.5	-4.7	6.1	-29.0*
SMILES	MCL1 BIM primary	eLon inh	EBV gp42 inh	GLD-1 RNA inh	Bcl-xL primary	MEX-5 binding
CCCCn1c(O)c(C(=O)/C=C/c2ccc3c(c2)OCO3)c(=O)[nH]c1=O	-0.2	-17.8	-31.5	-10.9	2.4	-36.2*
O=C(N/N=C/c1c(O)n(Cc2ccco2)c(=O)[nH]c1=O)c1ccccc1O	26.3	-24.3	-14.6	-8.5	5.6	-26.8*
OCCNc1c2c(nc3ccccc13)CCCC2	-0.3	-4.5	-15.3	4.4	2.8	1.5
COCCn1c(O)c(/C=N/NC(=O)CSC(=S)N2CCCC2)c(=O)[nH]c1=S	1.3	-53.7	nt	-14.8	-8.5	nt
CN(C)C(=O)Oc1ccc2nnc3ccnn3c2c1	28.9	-13.1	nt	11.6	30.6*	-2.5
C[C@]12CCC3C(CC[C@H]4C[C@@H](O)CC[C@]34C)C1C/C(=N/O)[C@@H]2O (stereo not given in full)	nt	-2.8	nt	-3.7	nt	nt
CCN(C(=O)COC(=O)c1cc(C)n(C2CC2)c1C)c1ccccc1	-6.9	3.0	nt	1.6	-5.6	nt
COC(=O)C1=C(c2cccc(OCc3ccccc3)c2)C[C@@H]2CC[C@H]1N2C(=O)NCc1cccc(C(F)(F)F)c1	4.6	0.1	nt	-1.9	0.9	nt
CCN(CC)C(=O)Cn1cc(/C=C2\C(=O)NC(=O)N(c3ccccc3F)C2=O)c2ccccc21	-20.2	-53.6	nt	-20.0	-12.0	-64.1*
COc1ccc(Cn2c(O)c(C=Nc3c(C)n(C)n(-c4ccccc4)c3=O)c(=O)[nH]c2=O)cc1	-6.2	1.5	-22.9	-10.2	-3.9	2.6
Oc1cccc(/C=N/NP(=S)(c2ccccc2)c2ccccc2)c1	4.8	-0.9	5.0	13.5	5.4	-3.3
CCOC(=O)c1c(NS(=O)(=O)c2ccccc2)n(CCCOC)c2nc3ccccc3nc12	3.7	-6.9	15.4	8.6	6.2	-26.5*
CC(C)c1ccc(-n2c(O)c(C=NC(CCS(C)=O)C(=O)O)c(=O)[nH]c2=S)cc1 (stereo not given)	-7.0	-7.8	-7.0	-10.4	-2.5	0.9
COc1ccc(N=Cc2c(O)n(Cc3ccccc3)c(=S)[nH]c2=O)c(OC)c1	3.9	-4.2	89.8*	4.5	7.2	-57.5*
O=c1[nH]c(=O)n(CCc2ccc(F)cc2)c(O)c1C=NCCCn1ccnc1	-40.1	-34.6	-53.2	-22.6	-31.0	-39.7*

From PubChem
